Inconclusive results are not listed. Entries that show only a call come without a potency. Active and inactive are the calls of the source. Calls come from the whole dose curve; as a rule, active = well fitted inhibition curve with a large enough effect; inconclusive = small, poorly fitted or top-dose-only effect; inactive = flat fitted curve, though single readings scatter. Non-standard residues stand in square brackets, D forms with d. Residues, ends and D or L forms follow the SMILES beside them. *: point of attachment. Nva = CCC[C@H](N)C(=O)O; Cbz = O=C(OCc1ccccc1)*
Tested on: WaGa
Test: qHTS assay to identify novel small-molecules to repurpose for Merkel cell carcinoma treatment (AID 1296009); note: nearly all actives have a fitted effect of over 60% in size
Conditions: MCC and control cell lines, CellTiter-Glo viability, 72 h; series mostly up to 46 µM
Method in brief: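 Viability readout: ATP luminescence (CellTiter-Glo) after 72 hr drug exposure at 37 degree celsius. Dose-response format was 8 points for NPC and 11 points for MIPE; data normalized to in-plate controls.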
Potency is the fitted concentration of half-maximal effect.

Structure (SMILES)	Potency
Cn1cnc(=N)c2[nH]cnc21	0.296 µM (active)
COc1ccnc2[nH]cc(C(=O)C(=O)N3CCN(C(=O)c4ccccc4)C[C@@H]3C)c12	inactive
C[C@](Cc1c[nH]c2ccccc12)(NC(=O)OC1C2CC3CC(C2)CC1C3)C(=O)NC[C@H](NC(=O)CCC(=O)O)c1ccccc1 (some centres not stated)	inactive
CC(=O)NCC(=O)N1[C@H]2CC[C@H]1c1cc(Nc3ncc(C(F)(F)F)c(NC4CCC4)n3)ccc12	0.264 µM (active)
Cc1noc(-c2ccc(CSCCC(=O)O)cc2)c1NC(=O)OC(C)c1ccccc1Cl (configuration not stated)	inactive
CC(C(C)N1CC(=O)NC(=O)C1)N1CC(=O)NC(=O)C1 (configuration not stated)	inactive
CC(=O)NC(CS)C(=O)O (configuration not stated)	inactive
O=S(=O)(O)CCSSCCS(=O)(=O)O	inactive
O=C(O)C=Cc1ccc(Cn2ccnc2)cc1	inactive
CC(=O)O[C@H]1C[C@@H]2CC[C@H]3[C@H]4C[C@H]([N+]5(C)CCCCC5)[C@@H](OC(C)=O)[C@@]4(C)CC[C@@H]3[C@@]2(C)C[C@H]1N1CCCCC1	inactive
CC(C)(O)CC[C@@H](O)[C@](C)(O)[C@H]1CC[C@@]2(O)C3=CC(=O)[C@@H]4C[C@@H](O)[C@@H](O)C[C@]4(C)[C@@H]3CC[C@]12C	inactive
CC1(C)CC(O)CC(C)(C)N1[O]	inactive
COc1ccc(C(C)=O)c(O)c1	inactive
COc1cc(OC)c(NC(=O)Nc2cc(C)on2)cc1Cl	inactive
Cc1cc(C(=O)NOCCO)c(Nc2ccc(I)cc2F)n(C)c1=O	inactive
NC(=O)c1ncn([C@@H]2O[C@H](CO)[C@@H](O)[C@@H]2O)c1O	inactive
CN1[C@H]2CC(OC(=O)[C@@H](CO)c3ccccc3)C[C@H]1[C@H]1O[C@H]12 (some centres not stated)	inactive
CC(Oc1ccc(O)cc1)(P(=O)(O)O)P(=O)(O)O	inactive
O=C(O)CCCCCC(=O)NN=C1CCCC1	inactive

Structure (SMILES)	Potency
C[C@@H](NCc1cc2ccccc2[nH]1)c1cccc2ccccc12	inactive
CCC[C@@H](C=O)NC(=O)[C@H](CC(C)C)NC(=O)[C@H](CC(C)C)NC(=O)OCc1ccccc1 (Cbz-Leu-Leu-[Nva]-aldehyde)	0.833 µM (active)
CC(=O)[C@]1(O)Cc2c(O)c3c(c(O)c2[C@@H](O[C@H]2C[C@H](N)[C@@H](O)[C@H](C)O2)C1)C(=O)c1ccccc1C3=O	0.0833 µM (active)
CO[C@@H]1[C@@H](O)[C@H](O)[C@@H](n2c3c(Cl)cccc3c3c4c(c5c6cccc(Cl)c6[nH]c5c32)C(=O)NC4=O)O[C@@H]1CO	0.166 µM (active)
CCN(CC)CCNC(=O)c1c(C)[nH]c(C=C2C(=O)Nc3ccc(F)cc32)c1C	13.6 µM (active)
NC1=N[C@H]2[C@H](CS[C@H]2CCCCC(=O)O)N1	inactive
c1coc(CNc2ncnc3nc[nH]c23)c1	inactive
CCCNC(=O)[C@H]1O[C@H]1C(=O)N[C@H](C(=O)N1CCC[C@@H]1C(=O)OC)C(C)CC (some centres not stated)	8.33 µM (active)
CC[C@@]1([C@@H]2O[C@@H]([C@H]3O[C@@](O)(CO)[C@H](C)C[C@H]3C)C[C@H]2C)CC[C@H]([C@]2(C)CC[C@]3(C[C@H](O)[C@@H](C)[C@@H]([C@@H](C)[C@@H](OC)[C@H](C)C(=O)O)O3)O2)O1	0.457 µM (active)
CC(=O)O[C@@]12CO[C@H]1C[C@H](O)[C@@]1(C)C(=O)[C@H](O)C3=C(C)[C@@H](OC(=O)C(O)[C@@H](NC(=O)OC(C)(C)C)c4ccccc4)C[C@@](O)([C@@H](OC(=O)c4ccccc4)[C@@H]21)C3(C)C (some centres not stated)	inactive
N#Cc1cc(NC(=O)Nc2nnc(-c3ccncc3)s2)ccc1-c1cn[nH]c1	inactive
C=C1C(=O)O[C@H]2[C@@H]1CCC(C)=CCC[C@@]1(C)O[C@@H]21	7.43 µM (active)
C[C@H](NCc1ccc2c(c1)nc(NC(=O)c1ccc(-c3cn[nH]c3)s1)n2CCc1ccccc1)C(C)(C)C	4.69 µM (active)
CCCCCCCN(CC)CCCC(O)c1ccc(NS(C)(=O)=O)cc1 (configuration not stated)	inactive
O=C(O)C[C@H](O)C[C@H](O)C=Cc1c(C2CC2)nc2ccccc2c1-c1ccc(F)cc1	7.43 µM (active)
O=C(CCCCCCC(=O)Nc1cccnc1)NO	2.35 µM (active)
O=C(C=CC#Cc1cccc(NS(=O)(=O)c2ccccc2)c1)NO	1.18 µM (active)
C=C(C)[C@@H]1CC[C@]2(C(=O)O)CC[C@]3(C)[C@H](CC[C@@H]4[C@@]5(C)CC[C@H](O)C(C)(C)[C@@H]5CC[C@]43C)[C@@H]12	inactive

Reference: PubChem BioAssay (NCATS)
